Screens (PubChem)
L3MBTL1 block: blocks human L3MBTL1; Potency, µM (titrated, usually from 57.1 µM), usual class: inhibitors; Q9Y468; AID 485360; 230,000 compounds, 0.66% hits; AlphaScreen L3MBTL1–H3K9me1 peptide binding; also: nearly all actives have a fitted effect of over 60% in size
Target sequence (Q9Y468 whole entry, looked up): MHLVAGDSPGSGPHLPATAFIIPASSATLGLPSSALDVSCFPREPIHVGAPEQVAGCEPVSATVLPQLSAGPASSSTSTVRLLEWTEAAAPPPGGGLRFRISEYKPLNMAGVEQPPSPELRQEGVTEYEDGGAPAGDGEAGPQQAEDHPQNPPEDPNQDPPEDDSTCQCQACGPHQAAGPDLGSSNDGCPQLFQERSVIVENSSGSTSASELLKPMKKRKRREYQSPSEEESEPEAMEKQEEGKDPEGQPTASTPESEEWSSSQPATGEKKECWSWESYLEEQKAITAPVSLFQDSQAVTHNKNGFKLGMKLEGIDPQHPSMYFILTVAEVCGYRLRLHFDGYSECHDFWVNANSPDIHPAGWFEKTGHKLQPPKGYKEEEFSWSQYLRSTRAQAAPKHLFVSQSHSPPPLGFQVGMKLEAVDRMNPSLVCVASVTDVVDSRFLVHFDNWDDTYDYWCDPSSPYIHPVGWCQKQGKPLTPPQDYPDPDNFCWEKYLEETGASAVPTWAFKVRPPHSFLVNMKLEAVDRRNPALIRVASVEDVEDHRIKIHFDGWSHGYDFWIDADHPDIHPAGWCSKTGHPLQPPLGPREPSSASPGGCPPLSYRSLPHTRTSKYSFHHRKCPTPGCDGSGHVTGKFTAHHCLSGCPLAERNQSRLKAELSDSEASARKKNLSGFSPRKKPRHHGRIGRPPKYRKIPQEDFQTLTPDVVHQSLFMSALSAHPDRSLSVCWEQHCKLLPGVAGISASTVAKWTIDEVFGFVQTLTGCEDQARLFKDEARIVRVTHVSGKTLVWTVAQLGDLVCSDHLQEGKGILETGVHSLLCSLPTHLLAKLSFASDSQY
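AlphaScreen assay: L3MBTL1 (50 nM final) was preincubated 30 min at room temperature with biotinylated H3(1-15)K9me1 peptide (75 nM final), then 30 min with library compounds; streptavidin donor and nickel chelate acceptor beads (10 ug/mL final) added, 30 min dark.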
G9a block: G9a (human) methyltransferase inhibition | G9a H3K9 monomethylation, AlphaScreen, 2 h | 350,000 compounds, 8.8% hits | AID 504332 | Potency, µM (series often up to 102 µM), actives largely listed as inhibitors; also: nearly all actives have a fitted effect of over 75% in size
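Chemiluminescent proximity detection of H3K9 monomethylation, read after 10 min bead incubation in the dark. Reaction: 20 nM G9a, 500 nM biotin-H3K9 peptide, 20 uM SAM cofactor, 2 h, room temperature, following 15 min enzyme-compound preincubation.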
BAZ2B block: blocks human BAZ2B; AID 504333; 360,000 compounds, 4.4% hits; AlphaScreen BAZ2B-H3K14Ac peptide displacement; Potency, µM (doses to about 114 µM), hits mostly inhibitors; Q9UIF8; also: nearly all actives have a fitted effect of over 60% in size
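Complex of BAZ2B and biotin-H3K14Ac (50 nM apiece) forms over 30 min at RT, then faces library compounds up to 110 uM for another 30 min; AlphaScreen beads added, 20 min dark incubation, luminescence read.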
HP1b chromo inh: blocks HP1-beta chromodomain binding to methylated histone tails; AlphaScreen HP1-beta / biotin-H3K9me3 peptide binding; AID 540317; Potency, µM (titrated, usually from 114 µM), actives largely listed as inhibitors; 390,000 compounds, 0.56% hits; P83916; also: nearly all actives have a fitted effect of over 70% in size
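Compound inhibition of the preformed complex between 50 nM HP1-beta and 50 nM biotinylated H3K9me3 peptide was read by AlphaScreen. Buffer was PBS pH 7.4 with 0.01% Tween-20. Incubations ran 30 min at room temperature, with 10 ug/mL donor/acceptor beads.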
JMJD2A Tudor inh: inhibitors of human JMJD2A Tudor domain. O75164. AlphaScreen JMJD2A-Tudor / H3K4me3 peptide binding. Potency, µM (doses to about 114 µM), hits mostly inhibitors. 390,000 compounds, 4.4% hits. AID 504339; also: nearly all actives have a fitted effect of over 50% in size
Hits are given with their value; [ ] = dose if it differs, or a comment. Shown are actives, neighbours in structure and some others; about 11% of the full set was active somewhere. Calls follow the shape of the dose curve; as a rule, active = well fitted inhibition curve with a large enough effect; inconclusive = small, poorly fitted or top-dose-only effect; inactive = no such curve, though single readings can be large or run the other way.

`CCOc1ccc(NC(c2ccccn2)c2oc(CO)cc(=O)c2O)cc1` (centres undefined) gave G9a block 1.4µM, BAZ2B block 20µM, HP1b chromo inh inconclusive and JMJD2A Tudor inh 22µM.
Screening CCCCNc1cc(=O)oc2ccccc12 returned L3MBTL1 block inactive, G9a block inactive[12.7 µM], BAZ2B block inactive, HP1b chromo inh inactive and JMJD2A Tudor inh inactive.
CC(Oc1ccccc1)C(=O)Nc1cccc(-c2nc3ccccc3[nH]2)c1 (centres undefined) was read as L3MBTL1 block inactive, G9a block 50µM, BAZ2B block inactive, HP1b chromo inh inactive and JMJD2A Tudor inh inactive.
`COc1ccc(NC(=S)NC2CCCCC2)c(OC)c1` gave L3MBTL1 block inactive, G9a block 50µM, BAZ2B block inconclusive, HP1b chromo inh inconclusive and JMJD2A Tudor inh inactive.
`O=C(c1ccc([N+](=O)[O-])cc1)N1CCSC1c1ccccc1` (centres undefined) gave L3MBTL1 block inactive, G9a block inactive, BAZ2B block inactive, HP1b chromo inh inactive and JMJD2A Tudor inh inactive.
`CCN(CC)S(=O)(=O)c1ccc(O)c(NC(=O)c2ccc(N3CCOCC3)c([N+](=O)[O-])c2)c1` gave L3MBTL1 block inactive, G9a block 7.08µM, BAZ2B block inactive, HP1b chromo inh inconclusive and JMJD2A Tudor inh inactive.
For Cn1c(SCC(=O)N2CCOCC2)ncc(C(=O)Nc2ccc(F)cc2)c1=O the results were G9a block inactive, BAZ2B block inactive, HP1b chromo inh inactive and JMJD2A Tudor inh inactive.
For Cc1cc(C(F)(F)F)c(C#N)c(SCC(=O)Nc2nc3ccccc3s2)n1 the results were L3MBTL1 block inactive, G9a block inactive, BAZ2B block inactive, HP1b chromo inh inactive and JMJD2A Tudor inh inactive.
CC(=O)/C(N=Nc1cc2c(cc1[N+](=O)[O-])OCCO2)=C(\C)O was read as L3MBTL1 block inactive, G9a block inactive, BAZ2B block inactive, HP1b chromo inh inactive and JMJD2A Tudor inh 17.8µM.
For Cc1cc(Cl)ccc1Oc1ncnc2oc(-c3ccccc3)cc12 the results were L3MBTL1 block inactive, G9a block inactive[0.501 µM], BAZ2B block 79.4µM, HP1b chromo inh inactive and JMJD2A Tudor inh inconclusive.
O=[N+]([O-])c1ccc(-c2cnc(NO)nc2)cc1 was read as L3MBTL1 block inactive, G9a block 7.94µM, BAZ2B block inactive, HP1b chromo inh inactive and JMJD2A Tudor inh inconclusive.
Screening Cc1sc(NC(=O)C2CCCC2)c(C#N)c1C returned L3MBTL1 block inactive, G9a block 7.1µM, BAZ2B block inactive, HP1b chromo inh inconclusive and JMJD2A Tudor inh inactive.
Screening Cc1ccc(/C=N/NC(=O)c2c(-c3ccccc3)noc2C)c(O)c1 returned G9a block inactive and BAZ2B block inactive.
Screening CC1CCCN(C2=C(NS(=O)(=O)c3ccc(Br)cc3)C(=O)c3ccccc3C2=O)C1 (centres undefined) returned G9a block inconclusive, BAZ2B block 3.5µM, HP1b chromo inh inconclusive and JMJD2A Tudor inh 3.5µM.
Screening COc1ccccc1-c1nc2ccccc2nc1-c1ccccc1OC returned L3MBTL1 block inactive, G9a block inactive, BAZ2B block inactive, HP1b chromo inh inactive and JMJD2A Tudor inh inactive.
CSc1ccccc1NC(=O)c1cccc(S(=O)(=O)N2CCN(C)CC2)c1 was read as G9a block inactive, BAZ2B block inactive, HP1b chromo inh inactive and JMJD2A Tudor inh inactive.
COc1ccc(N2CCN(C(=O)CSc3nc(C)cs3)CC2)cc1 was read as L3MBTL1 block inactive, G9a block 45µM, BAZ2B block inactive, HP1b chromo inh inactive and JMJD2A Tudor inh inactive.
Cc1cc(C)nc(NC(=O)c2c(F)c(F)c(F)c(C(=O)Nc3cc(C)cc(C)n3)c2F)c1 was read as HP1b chromo inh inactive and JMJD2A Tudor inh inactive.
For O=C(CN1CCN(Cc2ccc(F)cc2)C1=O)NCc1ccccc1 the results were G9a block inactive, BAZ2B block inactive, HP1b chromo inh inactive and JMJD2A Tudor inh inactive.
Screening Brc1cc2c(cc1C1Nc3ccccc3C3C=CCC31)OCO2 (centres undefined) returned L3MBTL1 block inactive, G9a block inactive, BAZ2B block inactive, HP1b chromo inh inactive and JMJD2A Tudor inh inactive.
For COc1ccc(CCNC(=O)Cn2cc(S(=O)(=O)Cc3ccccc3F)c3ccccc32)cc1OC the results were G9a block inactive, BAZ2B block inactive, HP1b chromo inh inactive and JMJD2A Tudor inh inactive.
For CCOc1cc(/C=N/NC(=O)CNc2cccc(C)c2)ccc1OC(=O)c1ccccc1 the results were L3MBTL1 block inactive, G9a block inactive[12.7 µM], BAZ2B block inconclusive, HP1b chromo inh inactive and JMJD2A Tudor inh inconclusive.
CCc1cccc(NC(=O)CCS(=O)(=O)c2cc3c4c(c2)CCN4C(=O)CC3)c1 was read as G9a block inconclusive, BAZ2B block inactive, HP1b chromo inh inactive and JMJD2A Tudor inh inactive.
`CCOC(=O)c1ccc(CN(Cc2ccc(F)cc2)S(=O)(=O)c2ccc(F)cc2)cc1` gave G9a block inactive, BAZ2B block inactive, HP1b chromo inh inactive and JMJD2A Tudor inh inactive.
Screening COc1ccc(-c2nc3ccc(NS(=O)(=O)c4ccc(C)cc4)cc3o2)cc1 returned G9a block inactive, BAZ2B block inactive, HP1b chromo inh inactive and JMJD2A Tudor inh inactive.
Screening COc1cccc2c1cc1c(=O)n(CC(=O)N3CCN(c4cccc(C)c4)C(C)C3)nc(C)n12 (centres undefined) returned G9a block inactive, BAZ2B block inactive, HP1b chromo inh inactive and JMJD2A Tudor inh inactive.
For CC1Cc2cc(S(=O)(=O)N(C)c3ccc(Br)cc3)ccc2N1C(=O)C1CC1 (centres undefined) the results were G9a block inactive, BAZ2B block inactive, HP1b chromo inh inactive and JMJD2A Tudor inh inactive.
For Cc1cc(N2CCCC2)ccc1NC(=O)CN1C(=O)NC(C)(c2ccccc2)C1=O (centres undefined) the results were BAZ2B block 25µM, HP1b chromo inh inactive and JMJD2A Tudor inh inconclusive.
For CCc1ccc(Nc2n[n+](-c3ccccc3)c(-c3ccc(OCc4ccccc4)cc3)s2)cc1 the results were L3MBTL1 block inactive, G9a block inconclusive, BAZ2B block 50µM, HP1b chromo inh inactive and JMJD2A Tudor inh inactive.
Screening CCOC(CNC(=O)C1CCN(S(=O)(=O)c2ccc3nc4c(c(C(=O)O)c3c2)CCCCC4)CC1)OCC returned G9a block inactive, BAZ2B block inactive, HP1b chromo inh inactive and JMJD2A Tudor inh inactive.
CCOc1ccc(C2c3c(-c4ccc(C)cc4)n[nH]c3C(=O)N2c2ccc(Cl)cc2)cc1 (centres undefined) was read as G9a block inactive, HP1b chromo inh inactive and JMJD2A Tudor inh inactive.
`Cc1ccc2nc(N/N=C/c3ccco3)cc(C)c2c1` gave L3MBTL1 block inactive, G9a block inconclusive, BAZ2B block 44.7µM, HP1b chromo inh inactive and JMJD2A Tudor inh inconclusive.
Screening O=C(COc1ccccc1F)OCc1cc(=O)n2nc(-c3cccs3)sc2n1 returned G9a block inactive, BAZ2B block inactive, HP1b chromo inh inactive and JMJD2A Tudor inh inactive.
Screening CCCN1CCCc2cc(CN(CCCN3CCOCC3)C(=O)Nc3ccc(OCC)cc3)ccc21 returned G9a block 13µM, BAZ2B block 40µM, HP1b chromo inh inconclusive and JMJD2A Tudor inh 28µM.
